D1 PAM: Potentiators of Human D1 Dopamine Receptor: qHTS; D(1A) dopamine receptor (Homo sapiens), P21728; HEK293 TREx D1 cells, calcium flux, dopamine EC20 potentiation; potentiation, % at 10 µM; hit rate 0.036% among 360,000; AID 504651, 2011; in the data active = potentiation above about 30%; also: 0% is about no effect
D1 antagonist: Antagonist of Human D 1 Dopamine Receptor: qHTS. D(1A) dopamine receptor (Homo sapiens), P21728. HEK293 TREx D1 cells, calcium flux, dopamine EC80; hits give low values. activity change, negative = inhibition, % at 10 µM. hit rate 3.2% among 360,000. AID 504652, 2011; in the data active = activity change below about -30%; also: % is scaled to controls: 0 for no effect and ±100 for the full control effect
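Allosteric or orthosteric antagonism assessed as attenuation of the calcium response to EC80 dopamine, added 180 s after compound, in induced HEK293 Trex D1 cells loaded with no-wash calcium dye.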
DRD3 agonist: qHTS of D3 Dopamine Receptor Agonist: qHTS; D(3) dopamine receptor (Homo sapiens), P35462; D3R DiscoveRx beta-arrestin cells, luminescence, 90 min; max activation, %; hit rate 0.58% among 410,000; AID 652048, 2013; in the data active = max activation above about 30%; also: 0% is about no effect
Target sequence (P35462 whole entry, looked up): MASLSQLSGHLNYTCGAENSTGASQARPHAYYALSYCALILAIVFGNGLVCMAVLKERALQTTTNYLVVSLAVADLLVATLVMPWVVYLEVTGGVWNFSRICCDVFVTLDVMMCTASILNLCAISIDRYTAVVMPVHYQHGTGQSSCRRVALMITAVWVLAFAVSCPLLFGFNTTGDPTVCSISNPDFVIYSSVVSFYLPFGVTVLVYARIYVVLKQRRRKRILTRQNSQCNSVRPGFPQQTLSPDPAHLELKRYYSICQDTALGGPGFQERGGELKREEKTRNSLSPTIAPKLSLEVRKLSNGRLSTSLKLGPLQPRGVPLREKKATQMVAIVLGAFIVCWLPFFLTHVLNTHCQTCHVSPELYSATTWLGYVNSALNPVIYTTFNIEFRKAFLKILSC
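Cells at 1500/well, incubated overnight, then treated with pinned compounds (dopamine as control) for 90 min at 37 degrees C. DiscoveRx reagent added for 30 - 60 minutes at room temperature; luminescence read.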
D1 ag: Allosteric Agonists of the Human D1 Dopamine Receptor: qHTS. AID 504660, 2011. D(1A) dopamine receptor (Homo sapiens), P21728. HEK293 T-REx D1 cells, calcium flux, agonist mode. activation, % at 2 µM. hit rate 1% among 360,000; in the data active = activation above about 30%; also: 0% is about no effect
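Inducible HEK293 T-REx D1 cells, force-coupled to calcium signalling, were plated at 4000 cells/well with tetracycline and held overnight at 30 C. After no-wash calcium dye loading, compound-evoked calcium rise over 180 s flagged agonists.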
DRD3 antagonist: qHTS of D3 Dopamine Receptor Antagonist: qHTS; AID 652054, 2013; hit rate 2.5% among 360,000; max response, negative = inhibition, %; D(3) dopamine receptor (Homo sapiens), P35462; D3R cells, DiscoveRx beta-arrestin luminescence, antagonist mode; hits give low values; in the data active = max response below about -50%; inconclusive = no clear call, values can overlap the other calls; also: % is scaled to controls: 0 for no effect and ±100 for the full control effect
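Cells plated overnight at 1500 cells/well, then exposed to library compounds with dopamine controls for 90 minutes at 37 degrees C. DiscoveRx reagent added for 30–60 minutes at room temperature; luminescence read, quantitative HTS format.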
Numbers without * were called inactive; ? = inconclusive; . = no result shown. Compounds with a hit are over-represented: about 6% of the library has one in this group of screens.

SMILES | D1 PAM | D1 antagonist | DRD3 agonist | D1 ag | DRD3 antagonist
COc1ccc(-c2noc(CCC(=O)N3CCN(c4cccc(Cl)c4)CC3)n2)cc1 | . | . | 14 | . | 53
CCN(C(=O)c1cc2c(s1)-c1ccccc1OC2)c1cc(OC)ccc1OC | -4 | -2 | -12 | 5 | -54*
CCS(=O)(=O)c1ncc(N(Cc2ccco2)Cc2ccccc2F)c(C(=O)Nc2cccc(Cl)c2)n1 | 0 | 6 | 0 | 2 | .
O=Nc1c(O)n(Cc2ccccc2)c2ccccc12 | 25 | 13 | 6 | 2 | 0
CCCCOC(=O)c1ccc(O)cc1 | -3 | 7 | 0 | -4 | -13
CCCCCCCC[N+](C)(C)CCCCCCCC | . | . | 7 | . | .
Cc1nc(-c2ccccc2)nc2sc(C(=O)c3ccc(F)cc3)c(N)c12 | -2 | 10 | -1 | 34* | -8
COc1ccccc1CNC(=O)c1ccc(CS(=O)(=O)c2ccc(C)cc2)o1 | -4 | -50* | 0 | 12 | 5
COC(=O)c1cn(C(=O)c2cc(OC)c(OC)c(OC)c2)c2ccccc12 | 0 | 10 | 8 | 1 | 26
CCNC(=O)C1(C)CCCN(Cc2csc(-c3ccccc3)n2)C1 (configuration not stated) | . | . | -3 | . | 12
Cc1[nH]c2ccccc2c1/C=C/C(=O)c1ccccc1 | -3 | -20 | -20 | 41* | ?
CCC(C)NCCOc1ccccc1C (configuration not stated) | -3 | -17 | -34 | 2 | -67*
CCC(C)NC(=O)c1ccccc1NC(=O)C1CCN(S(=O)(=O)Cc2ccccc2)CC1 (configuration not stated) | -1 | 6 | -4 | 0 | .
COc1ccc(-c2ccc(SCC(=O)N3CCOCC3)nn2)cc1 | -14 | -31* | 7 | 7 | ?
COC(=O)c1c(C)cc(O)c(C=O)c1O | . | . | -15 | . | -53*
COC(=O)c1cc2oc3ccccc3c2n1CC(=O)Nc1cc(OC)cc(OC)c1 | -3 | -2 | -12 | 4 | .
CC1CCC(NC(=O)c2ccc3c(c2)N(Cc2cccc(Cl)c2)C(=O)c2ccccc2S3(=O)=O)CC1 (configuration not stated) | -7 | -16 | -22 | 4 | .
Cc1c(C(=O)N2CCC(C)CC2)c(S(=O)(=O)N(Cc2ccccc2)C(C)(C)C)c(C)n1C | 0 | 2 | 3 | 8 | .
Oc1ccc(Nc2nc(-c3ccc(Cl)cc3)nc3ccccc23)cc1 | -5 | -34* | 2 | 4 | .
O=C(Nc1cccnc1)c1cc2c(s1)-c1ccccc1OC2 | -18 | -46* | -5 | 9 | -3
CCOC(=O)C1CCCN(c2nc3c(S(=O)(=O)c4ccc(Br)cc4)nnn3c3ccsc23)C1 (configuration not stated) | -3 | -2 | -2 | 4 | .
CCOc1ccc(CCNC(=O)CCCc2nnc3n(CC(C)C)c(=O)c4sccc4n23)cc1 | -4 | -4 | -9 | 2 | .
COc1cc(N2CCCC2)c(OC)cc1/C=C(/C#N)c1ccc(Br)cc1 | -4 | -15 | -2 | 39* | ?
O=Nc1c(O)n(Cc2cccc(C(F)(F)F)c2)c2ccccc12 | 23 | 52 | 8 | 69* | 0
CCC1CCCCN1C(=O)c1nn(-c2ccc(C)cc2)c(=O)c2c1c1ccccc1n2C (configuration not stated) | 4 | -8 | -12 | 0 | .
SMILES | D1 PAM | D1 antagonist | DRD3 agonist | D1 ag | DRD3 antagonist
CCc1nc2c(OCCn3cccc3)cccn2c1N(C=O)Cc1ccc(OC)cc1 | . | . | -6 | . | -11
Cc1cccc(N2CCN(Cc3nc(-c4ccc(F)cc4F)oc3C)CC2)n1 | -6 | 5 | -16 | 9 | -86*
CC(C)(C)c1ccc(C(=O)NNc2ccc(F)cc2F)cc1 | -9 | -8 | 3 | 2 | -7
COc1ccc(S(=O)(=O)c2c(Nc3ccc(F)cc3)sc(C(=O)c3ccc4c(c3)OCO4)c2N)cc1 | -2 | 23 | 2 | 43* | .
CCOC(=O)C1(CCc2ccccc2)CCN(Cc2ccc(C(=O)OC)cc2)CC1 | 2 | 1 | -20 | 8 | -69*
O=C(O)c1ccccc1C(=O)Nc1cccc([N+](=O)[O-])c1 | 5 | -7 | 4 | 2 | 5
Cc1cc(C)c(OCC(=O)Nc2ccccc2N2CCOCC2)c(C)c1 | 2 | 4 | 8 | 44* | -3
CSc1cccc(N2CC(C(=O)Nc3ccccc3N3CCCC3)CC2=O)c1 (configuration not stated) | -8 | -32* | -4 | 1 | 5
CC(=O)Nc1ccc(S(=O)(=O)Oc2ccc(N3C(=O)C4CCCCC4C3=O)cc2)cc1 (configuration not stated) | -9 | -52* | 4 | 38* | 23
COc1ccc(/C(C)=N/NC(=O)c2cc(-c3cccnc3)nc3ccccc23)cc1 | -4 | 6 | 5 | -1 | 3
CN(Cc1ccccc1F)c1ccc(S(=O)(=O)N2CCCC2)cn1 | -8 | -32* | 0 | 13 | 11
Cc1nc(/C(N)=N/OC(=O)c2ccc(Cl)cc2)c(C(F)(F)F)o1 | -1 | -35* | -11 | -1 | 2
CC(C)(C)C(=O)N1CCN(c2nc3ccc(Cl)cc3s2)CC1 | -3 | -43* | 17 | 3 | 7
CC(C)C[C@H]1CN=C(Nc2ccccc2)N1CCc1ccc(F)cc1 | 1 | -32* | -13 | 234* | 17
Cc1ccc(NC(=O)Cc2cccs2)cc1Cl | 1 | -12 | 3 | -1 | 19
Oc1cccc(Nc2ncnc3sc4c(c23)CCCC4)c1 | 5 | 3 | -5 | 0 | .
CCn1cc(C(=O)NCCc2ccc(Cl)cc2)c(=O)c2cc(S(=O)(=O)N3CCC(C)CC3)ccc21 | 2 | -2 | -6 | -1 | .
COc1ccc(S(=O)(=O)c2c(N)n(Cc3ccco3)c3nc4ccccc4nc23)cc1 | -6 | -21 | -4 | 10 | -71*
CCOc1ccccc1NC(=O)c1sc2nc3c(cc2c1N)CN(Cc1ccccc1)CC3 | -4 | 16 | -8 | 55* | .
Cc1cc2c(s1)c1cnn(Cc3ccc(C(F)(F)F)cc3F)c(=O)c1n2C | 2 | -4 | . | 4 | .
CC(C)NC(=O)C1(C)CSCC(=O)N1C1CCN(Cc2ccccc2)CC1 (configuration not stated) | . | . | -21 | . | -64*
CC(C)CCN1C(Nc2ccccc2)=NC[C@@H]1CC(C)C | 4 | 1 | -1 | 4 | 18

Screening results as filed in PubChem BioAssay.
